Drawing on PubChem BioAssay (NCI), this text covers growth inhibition for six molecules.

This is part of a sample that, as a whole, favours compounds with a hit. Of some 79,000 tested, about 15% had one in any assay. Unmarked numbers belong to inactive results. Calls of active or inactive are those of the source. Rule as the data show it: active = growth inhibition above about 70%; inactive = the rest.

Assay [1] in a line: NCI Yeast Anticancer Drug Screen. Data for the rad50 strain (AID 155).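 Also: 0% = growth of vehicle-only cultures of the same strain.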 The conditions noted are these: S. cerevisiae rad50 strain growth inhibition, stronger effect = higher value. In short, it runs like this: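 Readout: growth inhibition relative to vehicle-treated cultures. Compound exposure was carried out in a genetically defined yeast strain deficient in DNA damage repair.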
Assay [2] is described as follows: NCI Yeast Anticancer Drug Screen. Data for the mec2-1 strain (AID 157). The conditions noted are these: S. cerevisiae mec2-1 strain, stronger effect = higher value. In short, it runs like this: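 Mutant yeast (mec2-1) grown with compound; growth inhibition relative to vehicle control reported.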
Assay [3] in a line: NCI Yeast Anticancer Drug Screen. Data for the sgs1 mgt1 strain (AID 161).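 Also: 0% = growth of cultures given vehicle only.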 As to conditions: S. cerevisiae sgs1 mgt1 strain, stronger effect = higher value. In short, it runs like this: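 Compounds are added to genetically altered yeast, and growth is compared with cultures given vehicle alone to give percent inhibition.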
Assay [4] in a line: NCI Yeast Anticancer Drug Screen. Data for the cln2 rad14 strain (AID 165).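 Also: 0% = growth equal to vehicle treated cultures.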 As to conditions: S. cerevisiae cln2 rad14 strain, stronger effect = higher value. The gist of the method: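 Readout is yeast growth inhibition versus vehicle-treated controls, using a strain with cln2 and rad14 alterations exposed to compound.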
Assay [5] in a line: NCI Yeast Anticancer Drug Screen. Data for the bub3 strain (AID 167). As to conditions: S. cerevisiae bub3 mutant strain, stronger effect = higher value. In short, it runs like this: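 Readout: yeast growth inhibition, expressed relative to vehicle-only wells. The test organism is a mutant strain from a panel with lesions in DNA repair or checkpoint genes.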
Assay [6] can be described thus: NCI Yeast Anticancer Drug Screen. Data for the mlh1 rad18 strain (AID 175). The conditions noted are these: S. cerevisiae mlh1 rad18 strain growth inhibition, stronger effect = higher value. The gist of the method:
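Genetically defined yeast (DNA repair-deficient) exposed to compounds; growth inhibition determined relative to vehicle.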

Where [7] appears, read: at 5.0 µM (retest, dose inferred, filed as 0.5).
Where [8] appears, read: at 50.0 µM (retest, dose inferred, filed as 5.0).

For the molecule `CSc1nc(SC)c2cn(Cc3ccccc3)nc2n1`, the growth inhibition was -2% in assay [1] (setting [7]); 94% (active) in assay [1] (setting [8]); 55.5% in assay [1] (at 50.0 µM); -3% in assay [2] (setting [7]); 95% (active) in assay [2] (setting [8]); 52.1% in assay [2] (at 50.0 µM). Moreover, the growth inhibition in assay [3] (setting [7]) is -5%; in assay [3] (setting [8]), 97% (active); in assay [3] (at 50.0 µM) it was 80.7% (active); in assay [4] (setting [7]) it was -8%; in assay [4] (setting [8]), 85% (active); in assay [4] (at 50.0 µM) it was 26.2%. The growth inhibition in assay [5] (setting [7]) is 4%; in assay [5] (setting [8]) it was 92% (active); in assay [5] (at 50.0 µM) it was 42.8%; in assay [6] (setting [7]), -2%; in assay [6] (setting [8]) it was 95% (active); in assay [6] (at 50.0 µM), 63.8%.

Turning to `COc1ccc(/C=C/c2ccnnc2)c(OC)c1OC`, the growth inhibition in assay [1] (setting [7]) was -7%; in assay [1] (setting [8]) it was 6%; in assay [1] (at 50.0 µM), 53.2%; in assay [2] (setting [7]), -3%; in assay [2] (setting [8]) it was 8%; in assay [2] (at 50.0 µM), 79.5% (active). Also, the growth inhibition is -6% in assay [3] (setting [7]); 5% in assay [3] (setting [8]); 28.6% in assay [3] (at 50.0 µM); -4% in assay [4] (setting [7]); 39% in assay [4] (setting [8]); 52.8% in assay [4] (at 50.0 µM). The growth inhibition is -5% in assay [5] (setting [7]); 15% in assay [5] (setting [8]); 39.3% in assay [5] (at 50.0 µM); -6% in assay [6] (setting [7]); 2% in assay [6] (setting [8]); 93.7% (active) in assay [6] (at 50.0 µM).

Take `CCCCCCCC(=O)N1CCCCC1CC` (stereo not drawn): the growth inhibition was -142% in assay [1] (setting [7]); 14% in assay [1] (setting [8]); 72.1% (active) in assay [1] (at 50.0 µM); -49% in assay [2] (setting [7]); -30% in assay [2] (setting [8]); 25.6% in assay [2] (at 50.0 µM). Moreover, the growth inhibition was -63% in assay [3] (setting [7]); 24% in assay [3] (setting [8]); 73% (active) in assay [3] (at 50.0 µM); -53% in assay [4] (setting [7]); -68% in assay [4] (setting [8]); -6.15% in assay [4] (at 50.0 µM). Besides, the growth inhibition is -53% in assay [5] (setting [7]); 17% in assay [5] (setting [8]); -9.4% in assay [5] (at 50.0 µM); -118% in assay [6] (setting [7]); -64% in assay [6] (setting [8]); 24.2% in assay [6] (at 50.0 µM).

Turning to `O=C(O)/C=C/c1ccc(Cl)c(Cl)c1`, the growth inhibition in assay [1] (setting [7]) was 9%; in assay [1] (setting [8]) it was 83% (active); in assay [1] (at 50.0 µM) it was 93.1% (active); in assay [2] (setting [7]), -15%; in assay [2] (setting [8]), 55%; in assay [2] (at 50.0 µM), 64.3%. Moreover, the growth inhibition is 11% in assay [3] (setting [7]); 59% in assay [3] (setting [8]); 55.1% in assay [3] (at 50.0 µM); 19% in assay [4] (setting [7]); 45% in assay [4] (setting [8]); 63.5% in assay [4] (at 50.0 µM). Also, the growth inhibition is -1% in assay [5] (setting [7]); 77% (active) in assay [5] (setting [8]); 86.8% (active) in assay [5] (at 50.0 µM); -17% in assay [6] (setting [7]); 90% (active) in assay [6] (setting [8]); 92.9% (active) in assay [6] (at 50.0 µM).

As to `COc1ccc(/C(C#N)=C/c2ccncc2)cc1`, the growth inhibition was 1% in assay [1] (setting [7]); 28% in assay [1] (setting [8]); 73.2% (active) in assay [1] (at 50.0 µM); -49% in assay [2] (setting [7]); 14% in assay [2] (setting [8]); 39.2% in assay [2] (at 50.0 µM). Further, the growth inhibition is -2% in assay [3] (setting [7]); 28% in assay [3] (setting [8]); 68% in assay [3] (at 50.0 µM); 4% in assay [4] (setting [7]); 23% in assay [4] (setting [8]); 46.4% in assay [4] (at 50.0 µM). The growth inhibition in assay [5] (setting [7]) is 7%; in assay [5] (setting [8]), 67%; in assay [5] (at 50.0 µM), 77.4% (active); in assay [6] (setting [7]), -3%; in assay [6] (setting [8]), 28%; in assay [6] (at 50.0 µM), 51.3%.

With `O=C(C1=Cc2ccccc2OC1)N1CCN(c2cccc(Cl)c2)CC1`, the growth inhibition in assay [1] (setting [7]) was -1%; in assay [1] (setting [8]) it was 96% (active); in assay [1] (at 50.0 µM), 49.3%; in assay [2] (setting [7]) it was -6%; in assay [2] (setting [8]), 98% (active); in assay [2] (at 50.0 µM), 35.9%. The growth inhibition in assay [3] (setting [7]) is 1%; in assay [3] (setting [8]), 97% (active); in assay [3] (at 50.0 µM) it was 72.2% (active); in assay [4] (setting [7]) it was -6%; in assay [4] (setting [8]) it was 97% (active); in assay [4] (at 50.0 µM), 57.8%. The growth inhibition is 10% in assay [5] (setting [7]); 97% (active) in assay [5] (setting [8]); 89.5% (active) in assay [5] (at 50.0 µM); -12% in assay [6] (setting [7]); 97% (active) in assay [6] (setting [8]); 71.2% (active) in assay [6] (at 50.0 µM).
